Compound activity deposited in PubChem BioAssay by several laboratories.
An excerpt weighted towards active compounds, which were near 2.2% of everything screened.
TROY signal inh – inhibitors of TROY-driven NF-kB signaling, primary screen, Q293 LMP1-TROYcd cells, NF-kB luciferase, uHTS | Q293 LMP1-TROYcd NF-kB luciferase reporter, 4 h | 360,000 tested, 0.98% active | inhibition, % at 10 µM;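 active = compounds whose plate-normalised and pattern-corrected inhibition of the luciferase reporter signal at the single screening dose is 50% or more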
HSP90 refold inh – HSP90 inhibitors, primary screen, cell lysate, luminescence; 290,000 tested, 0.91% active; Rabbit reticulocyte lysate, luciferase refolding luminescence, 3 h; Heat shock protein HSP 90 (rabbit reticulocyte lysate; luciferase refolding); AID 1789, 2009; inhibition, % at 5.6 µM;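 active = inhibition above the screen-wide mean plus 3 SD, computed separately per campaign, cut at about 16% in these data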;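 also: inhibitors lower the luminescence because luciferase stays unfolded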
TWEAK-Fn14 inh – inhibitors of TWEAK-Fn14 signaling, primary screen, luciferase reporter cells, uHTS. TWEAK-stimulated Fn14 reporter cells, luciferase luminescence, 8 h. inhibition, % at 10 µM. 360,000 tested, 2% active. AID 1159606, 2016; in the data active = inhibition above about 50%
LGR2 antag – inhibitors of bursicon-induced LGR2 CRE-luciferase signal, primary screen, cell-based, HEK293, CRE-luciferase reporter, bursicon stimulation; bursicon-stimulated, 4 h; inhibition, % at 9.99 µM; 380,000 tested, 0.35% active;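 active = drop in luminescence signal, shown as inhibition above about 50% in the replicate tests, limit read from the data, passing the limit was not always enough; inconclusive = probably only some replicates passing the limit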;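 also: agonist challenge used bursicon conditioned medium at about half maximal strength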
HSP90 confirm – HSP90 inhibitors, confirmation, cell lysate, luminescence; shares compounds with HSP90 refold inh; rabbit reticulocyte lysate, luciferase refolding luminescence, 3 h; inhibition, % at 5.9 µM; 2,300 tested, 64% active; AID 1846, 2009; in the data active = inhibition above about 18%
luciferase ctr – firefly luciferase inhibitors, HSP90 counter-screen, confirmation, artefact control for HSP90 inhibitor project, biochemical, luminescence, triplicate. shares compounds with HSP90 refold inh. purified native firefly luciferase. inhibition, % at 5.9 µM. 2,300 tested, 48% active. AID 1847, 2009;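 active = inhibition above the mean inhibition of all tested sample wells plus 3 SD, cut at about 10% in these data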
Target sequence (P08659 whole entry, looked up): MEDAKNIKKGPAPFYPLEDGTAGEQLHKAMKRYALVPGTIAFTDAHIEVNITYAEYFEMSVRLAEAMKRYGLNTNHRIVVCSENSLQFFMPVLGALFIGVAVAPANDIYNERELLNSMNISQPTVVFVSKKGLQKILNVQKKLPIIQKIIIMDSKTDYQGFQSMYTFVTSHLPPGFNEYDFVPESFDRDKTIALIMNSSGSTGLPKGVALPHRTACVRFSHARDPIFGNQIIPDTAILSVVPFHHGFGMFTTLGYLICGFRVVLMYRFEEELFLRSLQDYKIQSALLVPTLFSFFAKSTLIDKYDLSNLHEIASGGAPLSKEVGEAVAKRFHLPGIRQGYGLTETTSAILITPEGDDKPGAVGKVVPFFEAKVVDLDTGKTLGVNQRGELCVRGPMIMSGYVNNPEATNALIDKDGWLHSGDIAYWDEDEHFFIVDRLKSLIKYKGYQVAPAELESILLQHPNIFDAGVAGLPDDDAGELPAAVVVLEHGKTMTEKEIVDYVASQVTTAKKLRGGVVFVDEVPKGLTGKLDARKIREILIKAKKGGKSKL
Large screens that a line does not name were inactive (follow-up assays come after a bar, where shown).

O=C(c1ccc([N+](=O)[O-])cc1)N1CCN(C(=O)c2ccco2)CC1	HSP90 refold inh 21 | HSP90 confirm inactive | luciferase ctr inactive
C[C@@H]1CN([C@H](C)CO)C(=O)Cc2cc(NC(=O)NC3CCCCC3)ccc2O[C@@H]1CN(C)S(=O)(=O)c1ccccc1	none (no result: TROY signal inh, HSP90 refold inh, TWEAK-Fn14 inh)
Cc1cccc2c3nc4ccccc4nc3n(CCCN3C(=O)c4ccccc4C3=O)c12	HSP90 refold inh 25, TWEAK-Fn14 inh 71 | HSP90 confirm inactive | luciferase ctr inactive
O=C1c2cc(F)ccc2-n2c1nc1ccccc1c2=O	HSP90 refold inh 73 | HSP90 confirm 68 | luciferase ctr inactive
Oc1ccccc1N=N/C(=N/Nc1ccccc1O)c1ccccc1	none (no result: HSP90 refold inh, LGR2 antag)
C[C@H]1CN([C@@H](C)CO)C(=O)c2cc(C#CC3CC3)cnc2O[C@H]1CN(C)C(=O)CC1CC1	none (no result: TROY signal inh, HSP90 refold inh, TWEAK-Fn14 inh)
Cc1[nH]nc2c1C1(CCN(C(=O)OCc3ccccc3)CC1)C(C#N)=C(N)O2	HSP90 refold inh 24 (no result: LGR2 antag) | HSP90 confirm inactive | luciferase ctr inactive
O=[N+]([O-])c1ccc(N2CCN(c3ccc([N+](=O)[O-])cc3CO)CC2)c(CO)c1	HSP90 refold inh 19 | HSP90 confirm inactive | luciferase ctr inactive
C[C@@H]1CN([C@H](C)CO)C(=O)Cc2cc(NC(=O)Nc3ccc4c(c3)OCO4)ccc2O[C@H]1CN(C)CC1CC1	none (no result: TROY signal inh, HSP90 refold inh, TWEAK-Fn14 inh)
C/C(=N\NC(=O)c1ccoc1C)c1ccccc1	HSP90 refold inh 20 | HSP90 confirm inactive | luciferase ctr inactive
CCOC(=O)c1ccc2ncc(C(=O)OCC)c(NCCN3CCOCC3)c2c1	none
Cc1occc1C(=O)N/N=C/c1ccc(N(C)C)cc1	HSP90 refold inh 20, TWEAK-Fn14 inh 72 | HSP90 confirm 60 | luciferase ctr 50
CC1(C)CCc2cc(-c3ccnc(=S)[nH]3)ccc2O1	HSP90 refold inh 18, TWEAK-Fn14 inh 62 (no result: LGR2 antag) | HSP90 confirm inactive | luciferase ctr inactive
Cc1ccc(C)c(Nc2nc(N)c3ccccc3n2)c1	HSP90 refold inh 17 | HSP90 confirm 23 | luciferase ctr inactive
COc1ccc(-c2cc3nnc(-c4ccccc4)nc3s2)cc1	TROY signal inh 63, HSP90 refold inh 21, TWEAK-Fn14 inh 72 (no result: LGR2 antag) | HSP90 confirm 45 | luciferase ctr 43
COc1ccc(-c2ccn(-c3cccc(F)n3)n2)cc1	HSP90 refold inh 22, TWEAK-Fn14 inh 56 | HSP90 confirm 33 | luciferase ctr 18
CO[C@@H]1CN(C)C(=O)c2cc(NC(=O)CC(F)(F)F)ccc2OC[C@H](C)N(S(=O)(=O)c2cn(C)cn2)C[C@@H]1C	none (no result: TROY signal inh, HSP90 refold inh, TWEAK-Fn14 inh)
C[C@H](NC(=O)C[C@H]1CC[C@@H]2[C@H](COC[C@H](O)CN2C(=O)Nc2cccc(F)c2)O1)c1ccccc1	none (no result: TROY signal inh, HSP90 refold inh, TWEAK-Fn14 inh)
O=C(Cn1ncc(Cl)c(Cl)c1=O)NC1CCS(=O)(=O)C1 (stereo not drawn)	none
O=C(Nc1cccc(O)c1)c1cc(-c2ccccc2Cl)on1	TROY signal inh 51, HSP90 refold inh 41, TWEAK-Fn14 inh 77 | HSP90 confirm 63 | luciferase ctr 48
CCN(CC)c1ccc2nc3c4ccccc4c(=O)cc-3oc2c1	HSP90 refold inh 47 (no result: TROY signal inh, TWEAK-Fn14 inh) | HSP90 confirm 48 | luciferase ctr 32
Cc1ccc(O)c(Nc2c3ccccc3nc3ccccc23)c1	HSP90 refold inh 39 | HSP90 confirm inactive | luciferase ctr inactive
Cc1ccccc1C(=O)O/N=C(\N)c1ccccc1	HSP90 refold inh 24 | HSP90 confirm 49 | luciferase ctr 77
COc1ccccc1CNC(=O)C[C@H]1CC[C@@H]2[C@H](COC[C@@H](O)CN2Cc2cccc(-c3ccncc3)c2)O1	none (no result: TROY signal inh, HSP90 refold inh, TWEAK-Fn14 inh)
O=C(c1cc(-c2ccccc2Cl)on1)N1CCCC1	HSP90 refold inh 51, TWEAK-Fn14 inh 70, LGR2 antag inconclusive | HSP90 confirm 55 | luciferase ctr 49
c1cncc(-c2ccc3ncnc(NCc4ccc5c(c4)OCO5)c3c2)c1	none (no result: HSP90 refold inh)
O=C(Nc1cccc(O)c1)c1cc(-c2ccc3c(c2)OCO3)on1	TROY signal inh 64, HSP90 refold inh 68, TWEAK-Fn14 inh 95, LGR2 antag inconclusive | HSP90 confirm 92 | luciferase ctr 85
Brc1ccc(C2Nc3cccc4cccc(c34)N2)o1	HSP90 refold inh 19 (no result: LGR2 antag) | HSP90 confirm inactive | luciferase ctr inactive
CCS(=O)(=O)NCC[C@H]1CC[C@H](NC(=O)C2CCC2)[C@H](CO)O1	none (no result: TROY signal inh, HSP90 refold inh, TWEAK-Fn14 inh)
CO[C@@H]1CN(C)C(=O)c2cc(NC(=O)c3cc(C)on3)ccc2OC[C@@H](C)N(C(=O)C2CC2)C[C@H]1C	none (no result: TROY signal inh, HSP90 refold inh, TWEAK-Fn14 inh)
COc1ccc(/C=N/n2c(-c3ccco3)nc3ccccc3c2=O)cc1	HSP90 refold inh 19 | HSP90 confirm inactive | luciferase ctr inactive
CO[C@@H]1CN(C)C(=O)c2ccc(NC(=O)c3cnccn3)cc2OC[C@H](C)N(CC2CC2)C[C@@H]1C	none (no result: TROY signal inh, HSP90 refold inh, TWEAK-Fn14 inh)
O=C(COC(=O)c1cnccn1)c1ccc([N+](=O)[O-])cc1	HSP90 refold inh 38 | HSP90 confirm inactive | luciferase ctr inactive
N/C(=N\OC(=O)c1ccccc1Cl)c1ccccn1	TROY signal inh 70, HSP90 refold inh 73, TWEAK-Fn14 inh 102, LGR2 antag 95 | HSP90 confirm 68 | luciferase ctr 89
O=C(Cc1ccccc1)N1CC(=O)N2[C@H](CO)[C@@H](c3ccc(C4=CCCC4)cc3)[C@@H]2C1	none (no result: TROY signal inh, HSP90 refold inh, TWEAK-Fn14 inh)
CCN1CCN(/C=N/c2nc3c(s2)CCCC3)CC1	TROY signal inh 86, HSP90 refold inh 65, TWEAK-Fn14 inh 96, LGR2 antag 80 | HSP90 confirm 72 | luciferase ctr 42
Cc1ccc(C(=O)O/N=C(\N)c2ccccn2)c(C)c1	TROY signal inh 87, HSP90 refold inh 92, TWEAK-Fn14 inh 104, LGR2 antag 101 | HSP90 confirm 97 | luciferase ctr 94
COc1ccccc1C(=O)O/N=C(\N)c1ccccn1	TROY signal inh 55, HSP90 refold inh 28, TWEAK-Fn14 inh 74, LGR2 antag inconclusive | HSP90 confirm inactive | luciferase ctr inactive
CC(=O)Nc1ccc(-c2nn[nH]n2)cc1	none
Cc1ccccc1Cn1ccc(-c2ccc3c(c2)OCO3)n1	none (no result: LGR2 antag)
CCN(CC)c1ccc(/C=N/Nc2nc3ccccc3[nH]2)c(O)c1	TROY signal inh 55, HSP90 refold inh 40, TWEAK-Fn14 inh 53 (no result: LGR2 antag) | HSP90 confirm 23 | luciferase ctr inactive
COc1ccc(S(=O)(=O)N[C@H]2CC[C@@H](CC(=O)NCCc3ccccc3)O[C@@H]2CO)cc1	none (no result: TROY signal inh, HSP90 refold inh, TWEAK-Fn14 inh)
Cc1ccc(S(=O)(=O)N(C)C[C@H]2OCCCC[C@H](C)Oc3ccc(NS(=O)(=O)c4ccc(F)cc4)cc3C(=O)N([C@H](C)CO)C[C@H]2C)cc1	none (no result: TROY signal inh, HSP90 refold inh, TWEAK-Fn14 inh)
C[C@@H]1CN([C@H](C)CO)C(=O)c2cc(NC(=O)Cn3cnnn3)ccc2O[C@H]1CN(C)S(=O)(=O)c1cccs1	none (no result: TROY signal inh, HSP90 refold inh, TWEAK-Fn14 inh)
COC(=O)C1CCCCN1C(=O)c1cc(COc2cccc3cnccc23)on1 (stereo not drawn)	none
CCCN1[C@H](C(=O)OC)[C@@H](CO)[C@@H]2Cn3c(ccc(-c4ccc(F)cc4)c3=O)[C@@H]21	none (no result: TROY signal inh, HSP90 refold inh, TWEAK-Fn14 inh)
